PubChem BioAssay AID1053205 (Broad Institute, 2014)
Entries with a potency or affinity are not part of this list. Records with an inconclusive call do not appear. Calls of active or inactive are those of the source.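 Rule for the calls: active = compounds lowering the FRET ratio whose fitted half-maximal concentration is at most twice their top tested dose; inconclusive = flat partial drop between 30 and 70 percent, or bad fit; inactive = the rest.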

Target: Voltage-dependent L-type calcium channel subunit alpha-1D (Homo sapiens) (UniProt Q01668)
Experiment: inhibitors of CaV1.3 ICDI-IQ binding, dose response, cell-based, HEK293, YFP-IQ/CFP-ICDI FRET, cherry-picks (AID 1053205)

Chain of Voltage-dependent L-type calcium channel subunit alpha-1D (Homo sapiens) (Q01668 whole entry, looked up): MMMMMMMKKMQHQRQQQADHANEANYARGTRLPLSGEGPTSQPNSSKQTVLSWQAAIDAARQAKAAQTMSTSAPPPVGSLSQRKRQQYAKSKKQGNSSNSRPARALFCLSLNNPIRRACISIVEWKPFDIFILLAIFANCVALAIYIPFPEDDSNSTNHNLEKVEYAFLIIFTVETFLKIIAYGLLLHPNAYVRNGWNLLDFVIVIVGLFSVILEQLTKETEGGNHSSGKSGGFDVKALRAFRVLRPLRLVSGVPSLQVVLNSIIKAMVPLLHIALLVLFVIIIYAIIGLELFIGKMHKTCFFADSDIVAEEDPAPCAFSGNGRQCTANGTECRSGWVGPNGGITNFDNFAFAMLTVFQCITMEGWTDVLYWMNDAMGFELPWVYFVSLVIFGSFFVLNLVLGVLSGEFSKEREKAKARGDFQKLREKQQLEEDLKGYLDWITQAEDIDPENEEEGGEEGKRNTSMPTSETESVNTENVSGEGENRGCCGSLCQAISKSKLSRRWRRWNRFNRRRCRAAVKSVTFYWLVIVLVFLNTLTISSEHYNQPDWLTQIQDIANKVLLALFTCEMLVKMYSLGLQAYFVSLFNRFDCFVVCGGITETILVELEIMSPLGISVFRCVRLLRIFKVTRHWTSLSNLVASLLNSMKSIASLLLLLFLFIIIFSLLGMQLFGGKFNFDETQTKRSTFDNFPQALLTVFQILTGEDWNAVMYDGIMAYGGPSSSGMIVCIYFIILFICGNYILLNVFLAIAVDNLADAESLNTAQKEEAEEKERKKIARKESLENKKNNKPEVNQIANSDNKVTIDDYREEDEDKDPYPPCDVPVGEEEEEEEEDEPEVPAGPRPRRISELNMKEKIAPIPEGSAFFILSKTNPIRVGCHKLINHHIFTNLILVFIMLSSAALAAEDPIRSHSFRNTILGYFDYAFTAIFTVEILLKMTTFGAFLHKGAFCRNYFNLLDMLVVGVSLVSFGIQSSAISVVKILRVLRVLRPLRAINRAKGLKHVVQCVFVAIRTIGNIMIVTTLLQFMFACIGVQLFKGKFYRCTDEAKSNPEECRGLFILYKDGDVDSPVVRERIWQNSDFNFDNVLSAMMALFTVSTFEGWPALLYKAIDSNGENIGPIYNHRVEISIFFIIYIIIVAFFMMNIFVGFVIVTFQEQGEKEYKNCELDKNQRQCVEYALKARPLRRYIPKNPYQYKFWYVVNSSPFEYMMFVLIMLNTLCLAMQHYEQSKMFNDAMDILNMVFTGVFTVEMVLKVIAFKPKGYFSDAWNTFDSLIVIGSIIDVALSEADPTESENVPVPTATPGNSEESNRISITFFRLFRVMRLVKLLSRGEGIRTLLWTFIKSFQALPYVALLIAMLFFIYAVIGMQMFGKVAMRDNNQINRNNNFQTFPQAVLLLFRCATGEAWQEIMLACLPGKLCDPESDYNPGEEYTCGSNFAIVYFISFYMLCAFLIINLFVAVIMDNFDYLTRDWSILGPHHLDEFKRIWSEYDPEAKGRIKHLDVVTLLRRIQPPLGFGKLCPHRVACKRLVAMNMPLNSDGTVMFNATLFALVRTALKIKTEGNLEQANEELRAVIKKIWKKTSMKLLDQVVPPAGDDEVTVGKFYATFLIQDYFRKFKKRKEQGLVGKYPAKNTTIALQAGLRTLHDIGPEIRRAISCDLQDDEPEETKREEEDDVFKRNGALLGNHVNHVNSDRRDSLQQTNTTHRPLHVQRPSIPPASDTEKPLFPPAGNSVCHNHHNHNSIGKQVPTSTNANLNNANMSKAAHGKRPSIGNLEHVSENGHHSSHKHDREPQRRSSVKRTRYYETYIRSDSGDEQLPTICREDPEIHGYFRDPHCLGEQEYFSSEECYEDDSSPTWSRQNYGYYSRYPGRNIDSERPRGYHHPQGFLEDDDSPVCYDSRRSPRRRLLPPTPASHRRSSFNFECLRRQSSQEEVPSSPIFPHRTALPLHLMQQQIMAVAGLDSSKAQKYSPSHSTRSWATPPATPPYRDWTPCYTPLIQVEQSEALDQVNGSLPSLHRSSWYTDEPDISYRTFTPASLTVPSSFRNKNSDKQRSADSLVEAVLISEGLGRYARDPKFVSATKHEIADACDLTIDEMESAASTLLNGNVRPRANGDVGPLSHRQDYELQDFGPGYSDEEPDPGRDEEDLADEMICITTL

Structure (SMILES) | outcome
N#CC1=C(N)Oc2cc(O)ccc2C1c1ccc2c(c1)OCO2 (configuration not stated) | inactive
CC(C)OP(=O)(O)NC(=O)c1ccccc1 | inactive
